Fam108B counter: Fam108B inhibition, counter-screen for RBBP9 inhibitors | recombinant Fam108B, FP-Rh probe fluorescence polarization | inhibition, % at 9.51 µM | 0.33% of 300,000 active | AID 1947;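 active = inhibition above the screen mean inhibition plus 3 SD, computed separately per campaign, cut at about 18% in these data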;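 also: inhibitors lower polarization as less probe binds the enzyme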
LYPLA2 counter: counter-screen for PME1 inhibitors: inhibitors of human LYPLA2; inhibition, % at 5.9 µM; recombinant LYPLA2, FP-Rh probe fluorescence polarization; 0.38% of 320,000 active;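 active = inhibition above the screen-wide mean plus 3 SD, limit set per campaign, cut at about 26% in these data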;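 also: 0% = LYPLA2 with DMSO and 100% = wells lacking LYPLA2 enzyme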
Target sequence (O95372 whole entry, looked up): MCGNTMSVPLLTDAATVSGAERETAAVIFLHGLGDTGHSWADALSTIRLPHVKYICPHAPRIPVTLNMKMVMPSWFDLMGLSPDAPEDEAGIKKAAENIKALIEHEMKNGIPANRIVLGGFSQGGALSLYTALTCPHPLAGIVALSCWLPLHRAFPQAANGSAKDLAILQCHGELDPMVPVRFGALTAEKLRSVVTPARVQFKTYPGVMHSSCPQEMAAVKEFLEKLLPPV
LYPLA1 inh: LYPLA1 (human) inhibition in PME1 counter-screen. 0.16% of 320,000 active. inhibition, % at 5.9 µM. AID 2174. recombinant LYPLA1, FP-Rh probe fluorescence polarization;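 active = inhibition above the mean of all tested compounds plus 3 SD, set per campaign, cut at about 14% in these data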;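 also: inhibitors block serine hydrolase probe labeling of LYPLA1 so polarization falls; 0% = enzyme with DMSO and 100% = wells lacking LYPLA1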
Target sequence (O75608 whole entry, looked up): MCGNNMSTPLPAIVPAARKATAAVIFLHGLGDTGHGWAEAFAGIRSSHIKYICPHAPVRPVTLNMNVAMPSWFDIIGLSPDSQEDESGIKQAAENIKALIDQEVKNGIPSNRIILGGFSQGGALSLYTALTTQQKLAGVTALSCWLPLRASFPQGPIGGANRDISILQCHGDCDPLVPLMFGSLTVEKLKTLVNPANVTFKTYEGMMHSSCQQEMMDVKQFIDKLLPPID
PME-1 inh: PME-1 (human) inhibition; AID 2130; Q9Y570; inhibition, % at 5.9 µM; recombinant PME-1, FP-Rh probe fluorescence polarization; 0.53% of 320,000 active;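 active = inhibition above the campaign mean of all compounds plus 3 SD, cut at about 26% in these data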;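 also: competitive labeling of PME-1 active site by serine hydrolase directed probe; 0% = PME-1 with DMSO and 100% = wells lacking PME-1 enzyme; inhibitors block probe labeling so polarization falls and inhibition rises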
PREPL inhibitor: human PREPL enzyme inhibition | 0.68% of 320,000 active | inhibition, % at 5.96 µM | Q4J6C6 | recombinant PREPL, fluorescence polarization activity-based probe; in the data active = inhibition above about 43%;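 also: 0% = enzyme with DMSO and 100% = wells lacking enzyme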
LYPLA2 confirm: LYPLA2 (human) inhibition, confirmation counter-screen; shares compounds with LYPLA2 counter; recombinant LYPLA2, FP-Rh probe fluorescence polarization; inhibition, % at 5.9 µM; 72% of 1,100 active; AID 2232;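 active = mean inhibition across replicates above the hit cutoff set in the primary screen, cut at about 26% in these data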;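 also: blocked labeling of the enzyme by serine hydrolase FP-Rh probe lowers polarization; 0% = enzyme with DMSO and 100% = wells lacking LYPLA2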
LYPLA2 gel ABPP: LYPLA2 (human) inhibition, late stage results | shares compounds with LYPLA2 counter | rhLYPLA2 in mouse brain proteome, gel ABPP FP-Rh | inhibition, % at 20 µM | 30% of 150 active | AID 652029;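 active = inhibition of LYPLA2 enzyme probe labeling above about 50%, limit read from the data; inactive = inhibition below that limit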;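 also: loss of FP-Rh probe labeling of the LYPLA2 gel band measured as band density; 0% = DMSO only control band and 100% = blank gel background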
Active calls of the source: *; . = no result shown. Only some compounds are listed: those with a hit (about 1.3% of all), similar ones and a draw of the others.

SMILES | Fam108B counter | LYPLA2 counter | LYPLA1 inh | PME-1 inh | PREPL inhibitor | LYPLA2 confirm | others
O=C(c1ccc(N2CCN(C(=O)c3cccc(F)c3)CC2)cc1)c1cccc(F)c1 | 3 | 43* | 6 | 5 | 16 | 29*
Cn1nnnc1SCC(=O)Nc1cc(S(=O)(=O)N2CCCC2)ccc1Cl | 0 | 0 | 0 | 1 | 1 | .
O=C(NCC(=O)N1CCN(C/C=C/c2ccccc2)CC1)c1ccc(OC(F)F)cc1 | . | 35* | 1 | -1 | 23 | 32*
COc1ccc(S(=O)(=O)NCc2ccc(C(=O)N3CCN(Cc4ccccc4)CC3)cc2)cc1 | 1 | 68* | 3 | 5 | 7 | 59* | LYPLA2 gel ABPP=38
CCN1C(=O)[C@@H]2[C@@H](c3ccc(-c4ccc(OC)cc4)cc3)N3CCC[C@@]3(C(=O)OC)[C@@H]2C1=O | 0 | -5 | 0 | -4 | 5 | .
COc1cc(NC(=O)CCNS(=O)(=O)c2ccc3c(c2)CCC(=O)N3)cc(OC)c1 | 1 | -5 | -4 | 3 | 6 | .
COc1ccc(/C=N/N2CCN(Cc3ccc(C)cc3)CC2)cc1Br | 1 | 26* | 5 | -2 | 25 | 21
COCCn1nnnc1C(c1ccc(OC)cc1)N1CCN(C(=O)c2ccco2)CC1 (configuration not stated) | 3 | 7 | -3 | 3 | -3 | .
COc1ccc(N2CCN(C(=O)c3ccc(CSc4ccccc4)cc3)CC2)cc1 | 1 | 30* | 3 | 0 | 11 | 42*
CCOC(=O)c1ccc(NS(=O)(=O)c2c(C)[nH]c(C)c2C(=O)N2CCCCC2)cc1 | -1 | 1 | -2 | 0 | 1 | .
CN(c1ccccc1)S(=O)(=O)c1cccc(NC(=O)c2ccc(Cl)c([N+](=O)[O-])c2)c1 | . | . | . | . | -6 | .
C(=N\Nc1nc2ccccc2s1)/c1ccccn1 | 4 | -3 | 1 | 13 | 23 | .
O=C(c1ccc(CNc2c(N3CCOCC3)c(=O)c2=O)cc1)N1CC=C(c2ccccc2)CC1 | 0 | 44* | 6 | 6 | 40 | 41*
O=C(NC(=S)N1CCN(c2ccc(C(F)(F)F)cc2[N+](=O)[O-])CC1)c1cccs1 | 3 | 36* | -1 | -5 | 4 | 30*
O=[N+]([O-])c1c(Nc2cccc(O)c2)cc(Cl)c2nonc12 | 2 | 47* | 0 | 13 | 17 | 51*
CC1(CCC(=O)N2CCCC(N3CCN(c4cccc(C(F)(F)F)c4)CC3)C2)CC1 (configuration not stated) | 0 | 32* | 0 | -2 | 23 | 31*
COc1ccc(-c2cc(C)no2)cc1S(=O)(=O)N1CCN(c2cccc(C)c2)C(C)C1 (configuration not stated) | 0 | 32* | -4 | -2 | 3 | 31*
CO/N=C/c1ccc(N2CCN(C(=O)c3ccc(Cl)cc3Cl)CC2)c([N+](=O)[O-])c1 | -4 | 48* | 2 | 11 | 3 | 50*
CN(C(=O)c1ccc(NC(=O)Cc2ccc(NC(=O)C3CCCN(C(=O)CCc4ccccc4)C3)cc2)cc1)C1CC1 (configuration not stated) | . | 58* | 6 | -3 | -10 | 50* | LYPLA2 gel ABPP=46
CC(C)CCN1C(=O)c2ccc(C(=O)NCc3ccco3)cc2C1=O | 3 | 28* | 7 | 3 | -7 | 21
O=c1c2ccccc2ncn1CCCSc1ccc(Cl)cc1 | 1 | 34* | -1 | 4 | -14 | 29*
O=C(NCc1cccnc1)c1ccc(NC(=O)c2ccc([N+](=O)[O-])cc2)cc1 | -6 | 37* | 6 | 6 | 1 | 30*
CCOC(=O)c1cnc(-n2nc(C)cc2C)nc1Nc1ccc(OC)cc1 | 0 | -3 | 3 | 3 | 10 | .
O=C(c1ccc(S(=O)(=O)Nc2ccccc2F)cc1)N1CCN(c2ccccc2O)CC1 | 2 | 8 | 2 | -1 | -17 | .
COc1ccc(NCc2nc3ccccc3n2CCOc2ccccc2)cc1 | 4 | 4 | -3 | 15 | 40 | .
SMILES | Fam108B counter | LYPLA2 counter | LYPLA1 inh | PME-1 inh | PREPL inhibitor | LYPLA2 confirm | others
N#C/C(=C\c1ccccc1C(=O)O)c1nc2ccccc2[nH]1 | -8 | -1 | -3 | 9 | 34 | .
Cc1cccc2c(=O)c(C(=O)NCc3cccs3)c[nH]c12 | 1 | 5 | 0 | 2 | 6 | .
Cc1cc(OCC(=O)N2CCN(c3ccccn3)CC2)cc(C)c1Br | -3 | 1 | -1 | 1 | -17 | .
Cc1ccc(N2NC3(CCN(C(N)=O)CC3)NC2=O)cc1 | 2 | 0 | -2 | 1 | -5 | .
CCOc1cc(CN2CCN(c3cccc(C(F)(F)F)c3)CC2)ccc1O | 1 | 28* | 4 | 2 | -23 | 29*
Cc1nn(-c2ccccc2)c(C)c1C(=O)OCC(=O)Nc1ccccc1 | . | 39* | 3 | 5 | 4 | 25
Oc1ccc2ccccc2c1N=Nc1ccc(F)cc1 | -22 | 29* | 5 | -69 | -37 | -123
COc1ccc(N2CCN(C(=O)CN(C)S(=O)(=O)c3cccs3)CC2)cc1 | 0 | 29* | 4 | -8 | 5 | 36*
COc1ccc(N2CCN(C(=O)CCNS(=O)(=O)c3cccs3)CC2)cc1 | -6 | 10 | 1 | 0 | 6 | .
O=C1CCCC(=NNC(=O)c2ccc(CN3c4cccc5cccc(c45)S3(=O)=O)cc2)C1 | . | . | . | . | . | . | LYPLA2 gel ABPP=44
Cc1ccc(NC(=O)c2ccc(CNc3c(N4CCOCC4)c(=O)c3=O)cc2)cc1 | 0 | 2 | -3 | 0 | 4 | .
CCOc1ccccc1OCCCC(=O)NNC(=O)c1cc(C)oc1C | . | -6 | 10 | -1 | -2 | .
CCCC1(CCC)NC(=O)N(CC(=O)N2CCc3ccccc32)C1=O | . | . | . | . | -1 | .
O=C(COc1ccccc1)N/N=C/c1ccc(O[C@@H]2O[C@H](CO)[C@@H](O)[C@H](O)[C@H]2O)cc1 | 2 | 5 | -4 | 0 | 12 | .
O=C(NCc1ccccc1)C(=O)NCC1CCCN1S(=O)(=O)c1cccs1 (configuration not stated) | -2 | 7 | -2 | 2 | 1 | .
Cc1c(CCOC(=O)c2ccc(Cl)cc2Cl)sc[n+]1CC(=O)c1ccccc1 | . | . | . | . | -17 | .
COc1ccc(CCNc2oc(-c3ccc(OC)c(OC)c3)nc2P(=O)(OC)OC)cc1OC | 3 | 28* | 1 | 4 | 0 | -5
N#C/C(=C\c1ccc(N2CCOCC2)o1)c1nc2ccccc2[nH]1 | -101 | -56 | -16 | -78 | 24 | .
O=C(NCCCn1ccnc1)c1ccc(-c2cccc(C(F)(F)F)c2)o1 | . | . | . | . | 10 | .
COc1ccc(S(=O)(=O)N(C)CC(=O)N2CCCCCC2)cc1OC | -6 | 1 | -3 | 4 | 18 | .
Cc1ccc(CNC(=O)CN(C)C2=NS(=O)(=O)c3ccccc32)cc1 | . | 3 | 4 | 1 | -1 | .
Cc1ccc(-c2noc(CCC(=O)N3CCN(c4cccc(C(F)(F)F)c4)CC3)n2)cc1 | 3 | 42* | 0 | -4 | -17 | 38*

Compound activity from PubChem BioAssay.
